Test results published in PubChem BioAssay.

Assay: probe aLefty1 binding on compound microarray – biochemical, small-molecule microarray, 635/667 nm fluorescence, primary screen (AID 1153);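 also: score merges spot fluorescence with signal-to-noise ratio from the scanned slide images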
Conditions: higher = more signal

Row | Structure (SMILES) | composite z-score
1 | CC[C@@H]1C=C(C(=O)O)[C@H](c2ccc(Br)cc2)N1S(=O)(=O)c1ccc(C)cc1 | -0.0989
2 | O=C1c2ccccc2[C@](Cc2ccccc2I)(C(=O)NCCN2CCOCC2)[C@H](c2ccc(CO)cc2)N1Cc1ccccc1Cl | 0.559
3 | COC(=O)[C@@]1(Cc2ccc(OC)cc2)[C@H]2c3cc(C(=O)N4CCCC4)n(CCN4CNCC4=O)c3C[C@H]2CN1C(=O)c1ccccc1 | 1.86
4 | COC(=O)[C@@]1(Cc2ccc(OC)cc2)[C@@H]2C(=CC(=O)[C@H]2CC(=O)C(=O)N2CCCC2)CN1C(=O)c1ccccc1 | 0.114
5 | C=CCNC(=O)[C@@H]1[C@H]2C(=O)O[C@H](c3ccccc3)[C@H](c3ccccc3)N2[C@H](c2ccc(O)cc2)[C@@]12C(=O)N(C(=O)OCCOC)c1ccc(C#CCNC(N)=O)cc12 | 0.0012
6 | Cc1ccc(S[C@]2(C(=O)NCCCN(C)C)CC(=O)N(Cc3cc(C(F)(F)F)cc(C(F)(F)F)c3)[C@@H]2c2ccc(CO)cc2)cc1 | -0.506
7 | COc1ccc([Si](C)(C)[C@H]2[C@H](CCO)O[C@@]3(C(=O)N(Cc4ccc(N(C=O)c5ccccc5)cc4)c4ccccc43)[C@@H]2C)cc1 | 0.0406
8 | [N-]=[N+]=Nc1ccccc1[C@H]1OC(c2ccc(OCCCO)cc2)=N[C@@]1(CCS(=O)(=O)c1ccccc1)C(N)=O | 0.138
9 | NC(=O)NCC#Cc1ccc2c(c1)[C@]1(C(=O)N2)[C@H](c2ccccc2OCCO)N2[C@H](c3ccccc3)[C@H](c3ccccc3)OC(=O)[C@H]2[C@@H]1C(=O)Nc1nc2ccccc2s1 | 0.0692
10 | CCCC=C(CCC)[C@@H](NC(=O)c1cccs1)c1ccc(C(F)(F)F)cc1 | 0.504
11 | CN(C)C(=O)[C@]1(Cc2ccccc2N=[N+]=[N-])N=C(c2ccc(OCCCO)cc2)O[C@@H]1c1ccccc1N=[N+]=[N-] | 0.431
12 | COC(=O)[C@@]1(Cc2ccc(OC)cc2)[C@H]2c3cc(C(=O)N(C)C)n(Cc4ccccn4)c3C[C@H]2CN1C(=O)c1ccccc1 | 0.771
13 | COC(=O)[C@@]1(Cc2ccc(F)cc2)[C@H]2c3cc(C(=O)N4CCCC4)n(CCCNc4ncc(C(F)(F)F)cc4Cl)c3C[C@H]2CN1C(=O)c1ccccc1 | 0.4
14 | O=C(CS)NCCCCCCNC(=O)[C@@H]1C[C@@H]2C(=O)NCC(=O)N2[C@@H]1c1cccc(OCCO)c1 | -0.887
15 | CCOC(=O)C[C@H]1[C@H](OC(=O)c2ccccc2-c2ccccc2)[C@@H](NC(=O)CC(C)C)c2cc(OCCCO)ccc2N1C(=O)Cc1ccc(OC)cc1 | -0.0094
16 | COc1ccc([C@H]2OC[C@@H]3C[C@@H](Cc4ccccc4)C(=O)N32)cc1 | 0.25
17 | COc1ccc(CCNC(=O)[C@@]2(C)c3ccccc3C(=O)N(C(C)C)[C@H]2c2ccc(CO)cc2)cc1 | -0.28
18 | C=CCOC(=O)[C@@H]1[C@H]2C(=O)O[C@H](c3ccccc3)[C@H](c3ccccc3)N2[C@H](c2ccc(OCCOC(=O)[C@@H]3C[C@@H]4C(=O)NCC(=O)N4[C@@H]3c3ccc(O)cc3)cc2)[C@@]12C(=O)Nc1ccc(I)cc12 | -0.404
19 | O=C1C[C@@](C(=O)NCCN2CCOCC2)(c2ccc([N+](=O)[O-])cc2)[C@@H](c2ccc(CO)cc2)N1CC12CC3CC(CC(C3)C1)C2 | 0.394
20 | COCCOC(=O)N1C(=O)[C@@]2(c3cc(C#CCC(C(=O)OC)C(=O)OC)ccc31)[C@H](C(=O)Nc1nc3ccccc3s1)[C@H]1C(=O)O[C@H](c3ccccc3)[C@H](c3ccccc3)N1[C@@H]2c1ccccc1OCCO | 0.212
21 | COC(=O)[C@@]1(Cc2ccccc2)[C@H]2c3cc(C(=O)N(C)C)n(Cc4ccsc4Br)c3C[C@H]2CN1C(=O)c1ccccc1 | 1.04
22 | CC1CC/C=C\[C@H]2OC34C=CCN(C(C)(C)C)C(=O)[C@H]3N(CCO)C(=O)[C@@H]4C2C(=O)O1 (some centres not stated) | -0.0611
23 | C=C(CCCC)/C(=C/C[C@@H](OC(C)=O)c1ccc(OCCO)cc1)c1cnc2ccccc2c1 | 0.0038
24 | CC(C)C(O)C1C=CC2C(=O)N(c3ccccc3)C(=O)C2N1Nc1ccc([N+](=O)[O-])cc1 (configuration not stated) | 0.0045
25 | C=C(COC)/C(=C/C[C@H](OC(C)=O)c1ccc(CO)o1)c1cc(C(=O)OC)ccc1OC | -0.193
26 | COC(=O)[C@@]1(Cc2ccc(OC)cc2)[C@H]2c3cc(C(=O)N(C)C)n(C)c3C[C@H]2CN1C(=O)c1ccccc1 | 1.56
27 | CCOC(=O)[C@H]1C/C=C/C[C@H](C(=O)OCC)C(=O)O[C@H]2[C@@H](OC)O[C@H](CO)[C@@H](OC(=O)c3c(OC)cccc3OC)[C@@H]2OC1=O | 0.446
